Data: PubChem BioAssay (NCATS)
Records with an inconclusive call do not appear. Active and inactive are the calls of the source. The call rests on the fitted dose curve; in most records, active means well fitted curve in the direction sought with a large enough effect; inconclusive means small, poorly fitted or top-dose-only effect, or another doubt; inactive means no such curve, though single readings can be large; an effect the other way counts as inactive or inconclusive.

How the values were obtained:
[1] = qHTS of pediatric cancer cell lines to identify multiple opportunities for drug repurposing: Primary screen for OHS-50 cells (AID 1347103);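 further: plate controls were DMSO neutral control for no effect and bortezomib positive control for full effect; nearly all actives have a fitted effect of over 40% in size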
Procedure, shortened: (§1)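 Cells (500-1,000/well) rested 5 h, then received compounds for 48 h; metabolically active cells were measured by CellTiter-Glo luminescence. Final concentrations spanned up to 46 µM (MIPE, 11-point) or 0.59 nM-46 µM (NPC, 8-point) in primary screens, 11-point in follow-ups.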

[2] = qHTS of pediatric cancer cell lines to identify multiple opportunities for drug repurposing: Primary screen for RD cells (AID 1347104);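 further: plate controls were DMSO for no effect and bortezomib for full effect; nearly all actives have a fitted effect of over 55% in size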
Procedure, shortened: (§2)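 Cells seeded at 500-1,000 cells/well in growth media, rested 5 hours at 37 degrees C, 5% CO2, then dosed; MIPE compounds at 11-point (from 0.78 nM) and NPC at 8-point (from 0.59 nM) final concentrations. Viability by CellTiter-Glo luminescence after 48 hours.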

[3] = qHTS of pediatric cancer cell lines to identify multiple opportunities for drug repurposing: Primary screen for MG 63 (6-TG R) cells (AID 1347105); further: on the % scale 0 is the no-effect control and ±100 the full control effect; nearly all actives have a fitted effect of over 50% in size
Procedure, shortened: as §2

[4] = qHTS of pediatric cancer cell lines to identify multiple opportunities for drug repurposing: Primary screen for Rh30 cells (AID 1347107); further: series mostly up to about 46 µM; on the % scale 0 is the no-effect control and ±100 the full control effect; nearly all actives have a fitted effect of over 75% in size
Procedure, shortened: as §1

[5] = qHTS of pediatric cancer cell lines to identify multiple opportunities for drug repurposing: Primary screen for control Hh wild type fibroblast cells (AID 1347106);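 further: series mostly up to about 46 µM; on the % scale 0 is the no-effect control and ±100 the full control effect; a drop in luminescence marks cytotoxicity and a rise apparent proliferation; nearly all actives have a fitted effect of over 55% in size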
Procedure, shortened: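 Cells (500-1,000/well) in growth media were settled 5 h at 37 degrees C, then given compounds for 48 h. Viability was read as CellTiter-Glo luminescence. Primary runs used MIPE at 11 points (0.78 nM-46 µM) and NPC at 8 points (0.59 nM-46 µM); follow-ups used 11 points.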

[6] = qHTS of pediatric cancer cell lines to identify multiple opportunities for drug repurposing: Primary screen for Rh41 cells (AID 1347108);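 further: series mostly up to about 46 µM; luminescence drop marks cytotoxic hits; nearly all actives have a fitted effect of over 70% in size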
Procedure, shortened: as §2

[7] = qHTS of pediatric cancer cell lines to identify multiple opportunities for drug repurposing: Confirmatory screen for NB1643 cells (AID 1347109);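 further: plate controls were DMSO for no effect and bortezomib for full effect; nearly all actives have a fitted effect of over 45% in size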
Procedure, shortened: as §1

[8] = qHTS of pediatric cancer cell lines to identify multiple opportunities for drug repurposing: Confirmatory screen for SK-N-MC cells (AID 1347111);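 further: cells exposed to compound for 48 h before the readout; plate controls were DMSO for no effect and bortezomib for full effect; nearly all actives have a fitted effect of over 70% in size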
Procedure, shortened: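 Seed 500-1,000 cells/well; rest 5 h at 37 degrees C. Pin-transfer compounds, 11-point titration. Incubate 48 h. Add CellTiter-Glo, 15 min RT, read luminescence.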

[9] = qHTS of pediatric cancer cell lines to identify multiple opportunities for drug repurposing: Confirmatory screen for BT-12 cells (AID 1347112); further: on the % scale 0 is the no-effect control and ±100 the full control effect; nearly all actives have a fitted effect of over 55% in size
Procedure, shortened: as §1

[10] = qHTS of pediatric cancer cell lines to identify multiple opportunities for drug repurposing: Confirmatory screen for DAOY cells (AID 1347114); further: on the % scale 0 is the no-effect control and ±100 the full control effect; nearly all actives have a fitted effect of over 65% in size
Procedure, shortened: (§3)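 Viability measured as metabolically active cells via CellTiter-Glo luminescence following 48 hours of compound exposure, 11-point dilutions in confirmatory testing. 500-1,000 cells/well plated 5 hours before dosing; controls were DMSO and 2.3 µM bortezomib.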

[11] = qHTS of pediatric cancer cell lines to identify multiple opportunities for drug repurposing: Confirmatory screen for SJ-GBM2 cells (AID 1347116);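 further: plate controls were DMSO for no effect and bortezomib for full effect; nearly all actives have a fitted effect of over 60% in size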
Procedure, shortened: as §3

[12] = qHTS of pediatric cancer cell lines to identify multiple opportunities for drug repurposing: Confirmatory screen for BT-37 cells (AID 1347117);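 further: plate controls were DMSO for no effect and bortezomib for full effect; nearly all actives have a fitted effect of over 55% in size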
Procedure, shortened: as §1

[13] = qHTS of pediatric cancer cell lines to identify multiple opportunities for drug repurposing: Confirmatory screen for TC32 cells (AID 1347118);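 further: cells exposed to compound for 48 h before the read; on the % scale 0 is the no-effect control and ±100 the full control effect; nearly all actives have a fitted effect of over 65% in size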
Procedure, shortened: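 Luminescent ATP read-out (CellTiter-Glo) of metabolically active TC32 cells after 48 h exposure. Concentration-response curves came from 11-point (MIPE, 0.78 nM–46 µM) or 8-point (NPC, 0.59 nM–46 µM) primary titrations; follow-up used 11 points.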

[14] = qHTS of pediatric cancer cell lines to identify multiple opportunities for drug repurposing: Confirmatory screen for MG 63 (6-TG R) cells (AID 1347119)
Procedure, shortened: as §1

[15] = qHTS of pediatric cancer cell lines to identify multiple opportunities for drug repurposing: Confirmatory screen for control Hh wild type fibroblast cells (AID 1347121);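 further: plate controls were DMSO for no effect and bortezomib for full effect; nearly all actives have a fitted effect of over 70% in size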
Procedure, shortened: as §1

[16] = qHTS of pediatric cancer cell lines to identify multiple opportunities for drug repurposing: Confirmatory screen for U-2 OS cells (AID 1347122); details: outcome: dose series up to 45.9 µM;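 further: plate controls were DMSO for no effect and bortezomib for full effect; nearly all actives have a fitted effect of over 65% in size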
Procedure, shortened: as §1

[17] = qHTS of pediatric cancer cell lines to identify multiple opportunities for drug repurposing: Confirmatory screen for Rh41 cells (AID 1347123);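 further: 48 h compound exposure; plate controls were DMSO for no effect and bortezomib for full effect; nearly all actives have a fitted effect of over 60% in size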
Procedure, shortened: as §1

CCCn1cnc2c1c(=O)n(CCCCC(C)=O)c(=O)n2C
inactive: Potency [1] | Potency [2] | Potency [3] | outcome [4]

CC(=O)CCC(=O)O
inactive: Potency [1] | Potency [2] | Potency [3] | outcome [5] | outcome [4] | Potency [6]

C[C@](N)(Cc1ccc(O)cc1)C(=O)O
inactive: activity change, negative = cytotoxic [1] -5.63% [at 6.18 µM] | activity change, negative = cytotoxic [4] -4.89% [at 4.84 µM] | activity change, negative = cytotoxic [6] -37.3% [at 4.84 µM] | activity change, negative = cytotoxic [7] 4.45% [at 5.01 µM] | activity change, negative = cytotoxic [8] 6.85% [at 5.01 µM] | activity change, negative = cytotoxic [9] -3.72% [at 5.01 µM] | activity change, negative = cytotoxic [10] 9.36% [at 5.01 µM] | activity change, negative = cytotoxic [11] 8.57% [at 5.01 µM] | activity change, negative = cytotoxic [12] -10.9% [at 5.01 µM] | Potency [13] | activity change, negative = cytotoxicity [14] 15.9% [at 5.01 µM] | activity, negative = cytotoxic [15] -2.45% [at 5.01 µM] | activity change, negative = cytotoxicity [16] 3.67% [at 5.01 µM] | activity change, negative = cytotoxic [17] 0% [at 5.01 µM]

O=C(O)[C@H](O)c1ccccc1
inactive: Potency [2] | Potency [3] | outcome [5] | outcome [4]
